The source of these data is PubChem BioAssay (NCI).

Holding throughout (test): NCI-60 one-dose screen, 48 h (100 = growth as untreated, 0 = no growth, -100 = all killed)
What all share (settings): 10 µM unless noted

The subject of assay [1] is HCT-15 colon.
For assay [2], the system named is HT29 colon.
For assay [3], the system named is SNB-75 CNS.
For assay [4], the system named is SNB-19 CNS.
For assay [5], the system named is U251 CNS.
For assay [6], the system named is PC-3 prostate.
Assay [7] relates to SK-MEL-5 melanoma.
In assay [8] the test system is UACC-62 melanoma.
For assay [9], the system named is SK-MEL-28 melanoma.
Assay [10] deals with SK-MEL-2 melanoma.
Assay [11] relates to EKVX NSCLC.
For assay [12], the system named is SN12C renal.
Assay [13] relates to UO-31 renal.
Assay [14] concerns TK-10 renal.
In assay [15] the test system is ACHN renal.
Assay [16] relates to CAKI-1 renal.
Assay [17] has as its system A498 renal.
Assay [18] relates to CCRF-CEM leukemia.
Assay [19] relates to MOLT-4 leukemia.
The subject of assay [20] is LOX IMVI melanoma.

The structures appear in SMILES notation. Compounds without any hit were thinned out: in the full panel of roughly 83,000, 20% have a hit.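 Each cell line was grown in a 96-well plate and treated with one concentration of compound for 48 hours. Values below 10 were considered active.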 Values without a mark were called inactive. Activity calls are given as the source filed them.

`COc1ccc2[nH]cc(-c3nn4cc(-c5ccncc5)nc4s3)c2c1`: the growth in assay [1] is 37.8%; in assay [2] it was 66.6%; in [3], 61.7%; in [4], 75.3%; in assay [5], 67.9%; in [6] it was 45.7%. The growth in [7] was 67.4%; in [8], 63.8%; in assay [9] it was 112%; in assay [10], 101%; in [11], 55.4%; in [12], 83.5%. Besides, the growth in assay [13] was 23.3%; in assay [14] it was 109%; in [15] it was 57.5%; in assay [16], 56.9%; in assay [17], 68.9%; in [18], 37.9%. The growth in assay [19] is 50.4%.

As for `CS(=O)(=O)c1nccc(-c2c(-c3cccc(OCc4ccc(Cl)c(C(F)(F)F)c4)c3)nc3sccn23)n1`, the growth in [1] was -30.7% (active); in assay [2], 95.8%; in [3], 108%; in assay [4] it was 58.6%; in [5], 98.3%; in [6] it was 86.5%. The growth in [7] was 97.2%; in [8], 87.5%; in assay [20], -75.9% (active); in assay [10] it was 107%; in assay [11], 78.9%; in assay [12], 74.7%. In addition, the growth is 0.98% (active) in assay [13]; 112% in assay [14]; 71.9% in assay [15]; 73.7% in [16]; 98.3% in assay [17]; 13.2% in assay [18]. In [19], the growth was 9.69% (active).

In the case of `COc1cc(OC)cc(-c2cc(-c3c[nH]c4ccccc34)nc(-c3c[nH]c4ccccc34)c2C#N)c1`, the growth in assay [1] is 102%; in assay [2], 108%; in [3], 87.6%; in assay [4], 96.6%; in assay [5], 100%; in [6] it was 93.6%. Further, the growth was 98.5% in [7]; 93.6% in assay [8]; 101% in assay [9]; 88.4% in assay [10]; 91.5% in [11]; 95.1% in assay [12]. Further, the growth in [13] was 71.3%; in assay [14], 124%; in [15], 97.2%; in assay [16] it was 91%; in [17], 96.7%; in [18], 97.2%. The growth in assay [19] is 98.6%.

In the case of `O=C(CCCCCCNC(=O)C(O)(O)C(F)(F)F)Nc1ccc(Br)cc1`, the growth in [1] is 20.8%; in assay [2] it was 2.18% (active); in assay [3], 33.9%; in assay [4], 14.7%; in assay [5] it was -21.3% (active); in assay [6], 31.6%. The growth in assay [7] is -68.3% (active); in assay [8], -50% (active); in assay [20], -75.2% (active); in assay [10] it was -24.7% (active); in assay [11], 33.3%; in assay [12], 20.1%. Besides, the growth in assay [13] is -2.06% (active); in [15], -15.8% (active); in assay [16], -13.9% (active); in [17], -13.9% (active); in [18], 23.9%; in assay [19] it was 13.2%.

In the case of `O=C(CSc1nc2ccccc2c(=O)n1-c1ccccc1)Nc1ccc(S(=O)(=O)Nc2nccs2)cc1`, the growth in [1] was 66.5%; in [2], 69.5%; in assay [3], 57.4%; in [4], 43.7%; in [5], 2.78% (active); in assay [6] it was 91%. Also, the growth in assay [7] was 66.5%; in assay [8], 71.4%; in assay [9], 76.3%; in assay [10] it was 89.9%; in [11], 91.3%; in assay [12] it was 63.8%. The growth is 97.2% in assay [13]; 112% in [14]; 71.9% in assay [15]; 59.1% in assay [16]; 107% in assay [17]; 34.8% in assay [18]. Moreover, in assay [19], the growth was 50.2%.

For the compound `C[C@]12CC[C@H]3[C@@H](CC=C4C[C@@H](O)CC[C@@]43C)[C@@H]1CC[C@@H]2[C@](C)(O)CCc1cccnc1`, the growth in [1] was 70.2%; in [2] it was 69.1%; in [3] it was 62%; in assay [4], 71.4%; in assay [5] it was 74.1%; in assay [6], 70.1%. Moreover, the growth in assay [7] is 7.89% (active); in assay [8], 62.6%; in [9] it was 74.4%; in assay [10] it was 79.8%; in assay [11], 36.7%; in assay [12] it was 79.9%. Further, the growth in assay [13] was 63.8%; in assay [14], 84.3%; in [15], 60.7%; in [16], 69.1%; in assay [17], 72.8%; in assay [18], 59.8%. Also, in assay [19], the growth is 48.9%.

In the case of `O=C(CCCCCCNC(=O)C(O)(O)C(F)(F)F)Nc1ccc(-c2ccccc2)cc1`, the growth in [1] is 9.19% (active); in assay [2], 4.75% (active); in assay [3], 40.4%; in [4], 15.2%; in [5], -3.64% (active); in assay [6] it was 28.7%. Further, the growth in assay [7] is -41.5% (active); in [8] it was -61.4% (active); in assay [9] it was 5.07% (active); in assay [10], -37.4% (active); in assay [11], 34.2%; in assay [12], 14.6%. The growth in assay [13] was -1.11% (active); in assay [15], -18.3% (active); in [16], 2.61% (active); in assay [17], -7.85% (active); in assay [18], 23.6%; in assay [19], 14.1%.
